Data on 9 molecules can be found in the supplement of paper PMC12340641.

Assay [1] has as its target IKZF1 (dCK*-IKZF1 fusion in HEK293FT) (UniProt Q13422). Kind of assay: inhibition of IKZF1 HTRF signal (DMSO = 0%, pomalidomide 10 uM = 100%); higher = lower IKZF1 protein level. Conditions: compound concentration: 5 uM, overnight (~20 h). The method, boiled down: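 HEK293FT cells stably expressing a dCK*-IKZF1 fusion (2000/well, 384-well) were treated overnight at 37 °C with 5 μM compound in single wells. They were then lysed 30 min at room temperature, and lysate was incubated overnight with a commercial HTRF total-IKZF1 antibody kit. The time-resolved FRET ratio (665/620 nm) was background-subtracted. Percent inhibition of IKZF1 signal was normalised per plate to vehicle (0%) and a reference degrader (100%).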
In general terms: In TR-FRET formats the signal depends on donor and acceptor labels being close together.

Another assay concerns HEK293FT dCK*-only. In words: relative growth in counter assay (no AraC = 100%, AraC + DMSO = 0%); higher = more growth rescue independent of IKZF1. Conditions: compound concentration: 5 uM; AraC concentration: 0.3 uM; overnight pretreatment + 4 days AraC. The method, boiled down: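 In 384-well plates, 300 HEK293FT cells per well expressing an engineered kinase construct alone got 5 μM compound 2 h after seeding. After overnight at 37 °C, 0.3 μM nucleoside suicide substrate plus medium was applied for 4 days. Counting of Hoechst 33342-stained nuclei by imaging on day 5 was normalised per plate, with 100% for no-substrate wells and 0% for substrate plus vehicle.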

The test system of another assay is HEK293FT dCK*-IKZF1. Kind of assay: relative growth recovery (pomalidomide 10 uM = 100%, DMSO = 0%); higher = more growth rescue (IKZF1 fusion degradation). The conditions noted are these: compound concentration: 5 uM; AraC concentration: 0.3 uM; overnight pretreatment + 4 days AraC. The method, boiled down:
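On day 5, whole-well imaging was used to count Hoechst 33342-stained nuclei of HEK293FT cells stably carrying a deoxycytidine kinase–IKZF1 fusion. These cells had received 5 μM compound 2 h after seeding, followed after overnight at 37 °C by a nucleoside suicide substrate at 0.3 μM plus medium for 4 days. Growth recovery was normalised on each plate against a reference degrader and vehicle, which defined 100% and 0%, and values are duplicate means from separate days.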

IKZF1 (dCK*-IKZF1 fusion in HEK293FT), sequence (Q13422 whole entry, looked up, the tested form may be a part): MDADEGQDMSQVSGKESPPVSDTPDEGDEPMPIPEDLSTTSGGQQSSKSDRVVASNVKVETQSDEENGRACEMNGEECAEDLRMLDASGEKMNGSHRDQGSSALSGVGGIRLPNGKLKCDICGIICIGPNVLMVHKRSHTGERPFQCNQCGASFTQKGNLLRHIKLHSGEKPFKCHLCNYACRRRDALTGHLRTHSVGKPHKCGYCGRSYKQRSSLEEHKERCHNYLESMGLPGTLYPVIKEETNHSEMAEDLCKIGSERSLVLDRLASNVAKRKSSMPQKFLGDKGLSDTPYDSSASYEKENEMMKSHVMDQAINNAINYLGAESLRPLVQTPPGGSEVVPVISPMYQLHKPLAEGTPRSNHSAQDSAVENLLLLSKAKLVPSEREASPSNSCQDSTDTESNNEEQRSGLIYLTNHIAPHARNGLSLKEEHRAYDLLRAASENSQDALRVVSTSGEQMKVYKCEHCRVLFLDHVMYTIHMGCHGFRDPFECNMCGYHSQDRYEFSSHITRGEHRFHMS

Regarding `CCCCC(F)(F)C(=O)CC[C@H]1[C@H](O)CC(=O)[C@@H]1CCCCCCC(=O)O` [Lubiprostone], the “inhibition of IKZF1 HTRF signal” value in assay [1] was -43.7%. For the same molecule, the “relative growth in counter assay” value with HEK293FT dCK*-only is -3.38%. Moreover, in the assay with HEK293FT dCK*-IKZF1, the relative growth recovery is -1.27%.

With `NC(=O)c1ccc[n+]([C@@H]2O[C@H](COP(=O)(O)OP(=O)(O)OC[C@H]3O[C@@H](n4cnc5c(N)ncnc54)[C@H](O)[C@@H]3O)[C@@H](O)[C@H]2O)c1`, the “inhibition of IKZF1 HTRF signal” value in assay [1] is -23.1%. For the same molecule, the “relative growth in counter assay” value in the assay on HEK293FT dCK*-only was 5.09%. Further, the relative growth recovery in the assay on HEK293FT dCK*-IKZF1 turned out to be 1.08%.

Turning to `CCOC(=O)Nc1nc2ccccc2[nH]1`, the “inhibition of IKZF1 HTRF signal” value in assay [1] was -22.3%. In addition, the “relative growth in counter assay” value with HEK293FT dCK*-only is 2.38%. For the same molecule, the relative growth recovery with HEK293FT dCK*-IKZF1 is -1.88%.

For `O=C(CCCCCCC(=O)Nc1ccccc1)NO` [Vorinostat (SAHA, MK0683)], the “inhibition of IKZF1 HTRF signal” value in assay [1] is -29.5%. In the assay with HEK293FT dCK*-only, the “relative growth in counter assay” value was -30.5%. Besides, the relative growth recovery in the assay with HEK293FT dCK*-IKZF1 is -11.6%.

In the case of `Cc1cccc(Nc2nc(-c3ccncc3)cs2)c1`, the “inhibition of IKZF1 HTRF signal” value in assay [1] is -51.1%. Moreover, the “relative growth in counter assay” value in the assay on HEK293FT dCK*-only is -8.26%. In addition, in the assay on HEK293FT dCK*-IKZF1, the relative growth recovery was -0.535%.

As to `C[C@H](NCc1ccc(OCc2ccccc2F)cc1)C(N)=O` [priralfinamide], the “inhibition of IKZF1 HTRF signal” value in assay [1] was -24%. Further, the “relative growth in counter assay” value in the assay on HEK293FT dCK*-only was -0.94%. In addition, in the assay with HEK293FT dCK*-IKZF1, the relative growth recovery is -2.81%.

For `Cc1ncsc1-c1ccc(CNC(=O)[C@@H]2C[C@@H](O)CN2C(=O)[C@@H](NC(=O)COCCOCCOCCOc2ccc(-c3ccc4ncnc(Nc5ccc(OCc6cccc(F)c6)c(Cl)c5)c4c3)cc2)C(C)(C)C)cc1`, the “inhibition of IKZF1 HTRF signal” value in assay [1] stood at 13.3%. Moreover, the “relative growth in counter assay” value in the assay with HEK293FT dCK*-only stood at 18%. Besides, the relative growth recovery in the assay on HEK293FT dCK*-IKZF1 was determined as 4.09%.

In the case of `Cc1ccccc1N=Nc1ccc(N=Nc2c(O)ccc3ccccc23)c(C)c1` [Solvent Red 24], the “inhibition of IKZF1 HTRF signal” value in assay [1] was 13.9%. For the same molecule, the “relative growth in counter assay” value in the assay on HEK293FT dCK*-only was -1.17%. For the same molecule, in the assay with HEK293FT dCK*-IKZF1, the relative growth recovery is -0.495%.

For the molecule `CO[C@H]1CC(O[C@@H]2/C(C)=C/C[C@@H]3C[C@@H](C[C@]4(CC[C@H](C)[C@@H](C5CCCCC5)O4)O3)OC(=O)[C@@H]3C=C(C)/C(=N/O)[C@H]4OC/C(=C\C=C\[C@@H]2C)[C@]43O)O[C@@H](C)C1O` (some centres not stated), the “inhibition of IKZF1 HTRF signal” value in assay [1] was -24.5%. Besides, in the assay on HEK293FT dCK*-only, the “relative growth in counter assay” value turned out to be 10.4%. Moreover, in the assay with HEK293FT dCK*-IKZF1, the relative growth recovery is -2.14%.
